# Assay results published in PubChem BioAssay AID651804 (National Center for Advancing Translational Sciences (NCATS), 2012).
# The campaign covered roughly 1,200 compounds. About 20 (2%) were called active. Not shown: some 23% with an inconclusive outcome. This is one part of a sample in which actives are shown more often than they occur. A number with no mark means an inactive call. Calls come from the whole dose curve; as a rule, active = well fitted inhibition curve with a large enough effect; inconclusive = small, poorly fitted or top-dose-only effect; inactive = no such curve, though single readings can be large or run the other way.
# Target: Transcriptional regulator ERG (Homo sapiens) (UniProt P11308)
# Experiment: qHTS for Small Molecule Inhibitors of the ERG Ets/DNA interaction: HTRF assay against cherry picks
# Settings: His-ERG Ets domain with biotin-DNA; series mostly up to 154 µM; activity change, negative = inhibition: at the top concentration
# Excerpt: The Ets family of proteins is a family of ~30 conserved transcription factors defined by the presence of an ~85 amino acid domain referred to as the Ets domain, which mediates sequence-specific DNA binding to a core DNA element GGAA/T.The Ets family member ERG has been linked to several neoplasms. […] More extensive studies of the effects of over-expression of ERG in prostate cells have recently been carried out and have shown that over-expression of ERG results in increased invasion. […] We will carry out a high throughout screen to identify inhibitors of the interaction between ERG and DNA using a fluorescence polarization (FP) assay with a His-tagged ERG Ets domain and fluorescently-labeled DNA probes to develop small molecule inhibitors of this interaction as probes to test this hypothesis and lay the groundwork for the development of targeted therapies against ERG. This is the counterscreen against the cherry picks. NIH Molecular Libraries Probe Production Network [MLPCN] NIH Chemical Genomics Center [NCGC] Grant: NS066464 PI Name: John Bushweller, University of Virgina
# 2 ul of protein solution (200 nM ERG domain in 300mM KCl, 50mM Tris-HCl, 1mM EDTA, 1mM DTT, pH 7.5); 20 nl Control plate and compound library plate; 2 ul of 200 nM biotin-DNA; incubate for 10 min at RT; 1 ul of anti-His antibody conjugated to the long-life fluorescent cryptate donner […] (5ng/ul) and streptavidin conjugated to the acceptor compound […] (0.2 ng/ul) mix; incubate 10 min and measure FRET (Excitation = 320 nm, Emission = 615, 665 nm).
# Potency is the fitted concentration of half-maximal effect.
# Chain of Transcriptional regulator ERG (Homo sapiens) (P11308 whole entry, looked up): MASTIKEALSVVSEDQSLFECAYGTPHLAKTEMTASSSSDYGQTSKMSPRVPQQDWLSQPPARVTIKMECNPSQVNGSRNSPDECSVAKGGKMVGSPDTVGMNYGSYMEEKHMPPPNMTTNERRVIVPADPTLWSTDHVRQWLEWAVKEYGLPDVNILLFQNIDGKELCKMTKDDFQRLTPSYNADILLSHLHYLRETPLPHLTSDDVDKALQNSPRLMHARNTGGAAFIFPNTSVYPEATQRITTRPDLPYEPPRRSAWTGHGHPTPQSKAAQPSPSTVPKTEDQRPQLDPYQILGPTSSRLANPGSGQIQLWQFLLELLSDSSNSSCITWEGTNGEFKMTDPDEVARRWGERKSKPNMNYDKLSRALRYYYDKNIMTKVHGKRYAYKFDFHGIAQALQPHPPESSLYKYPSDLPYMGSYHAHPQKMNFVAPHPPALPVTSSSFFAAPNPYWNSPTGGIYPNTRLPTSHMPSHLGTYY
Structure (SMILES),"activity change, negative = inhibition",Potency
COc1ccc(OCCCC(=O)Nc2cccc(C(C)=O)c2)cc1,-26.7%,–
COc1ccc(S(=O)(=O)NNC(=S)NCCc2ccccc2)c(OC)c1,-17.7%,–
CC1(C)CC(=O)/C(=C\c2cccc([N+](=O)[O-])c2)C(C)(C)N1,-6.21%,–
CCOC(=O)CSc1nc2ccc(NC(=O)c3ccc(F)cc3)cc2s1,26.8%,–
Cc1cccc(NC2(C(=O)O)CCCC2)c1,2.86%,–
CN(CCO)C1=NS(=O)(=O)c2cc([N+](=O)[O-])ccc21,–,28.2 µM (active)
Cc1cccc(C(=O)N[C@H](C(=O)Nc2ccc(C)c(S(=O)(=O)N(C)C)c2)C(C)C)c1,-14.5%,–
CCc1ccc(NC(=O)/C(C#N)=C/c2cc3ccc(C)cc3nc2N2CCOCC2)cc1,73.4%,–
CS(=O)(=O)NN1C(=O)c2ccccc2NC1c1cccc(O)c1 (configuration not stated),-27.5%,–
Cc1ccc(S(=O)(=O)NC2CCCC(C(=O)O)C2)cc1 (configuration not stated),-6.9%,–
O=C(NCc1cccnc1)c1ccccc1-c1nc(-c2ccccc2)no1,-23.1%,–
S=C(NCc1ccco1)N1CCN(c2ccccn2)CC1,-8.01%,–
CN(C)CCN1C(=O)c2cccc3cc([N+](=O)[O-])cc(c23)C1=O,–,7.94 µM (active)
CSc1nc2c(c(=O)[nH]1)C(c1cccc(Br)c1)CC(=O)N2 (configuration not stated),-7%,–
Cc1occc1C(=O)NCCc1ccc(Cl)cc1,2.02%,–
COc1ccc(-n2c(=O)c3c4c(sc3n(Cc3ccc(C(C)(C)C)cc3)c2=O)CCC4)c(OC)c1,-17.8%,–
COc1cccc2c1C(=N)c1c(O)c3c(c(O)c1C2=O)CC(O)(C(C)=O)CC3OC1CC(N)C(O)C(C)O1 (configuration not stated),–,3.98 µM (active)
CC(=O)C(c1ccccc1)C(c1ccccc1)C(C)[N+](=O)[O-] (configuration not stated),-25.3%,–
O=C(NC(c1ccccc1)C(Cl)Cl)c1ccccc1 (configuration not stated),-11.6%,–
COc1ccc(CCNC(=O)Cn2cc(C(F)(F)F)cc(Cl)c2=O)cc1,-28.5%,–
CCCCn1c(N)c(N(CCOC)C(=O)c2ccc(S(=O)(=O)N3CCCCC3)cc2)c(=O)[nH]c1=O,11.4%,–
COc1ccc(C(=O)N[C@H](C(=O)N2CCN(c3ccccc3F)CC2)C(C)C)cc1,-6.15%,–
O=C1[C@H]2[C@@H](c3ccc(F)cc3)N3C(=O)N(c4cccc(F)c4)C(=O)[C@@]3(Cc3ccccc3)[C@H]2C(=O)N1C1CCCCC1,-28.6%,–
Cc1noc(C)c1S(=O)(=O)N(CC(=O)NCc1ccc(F)cc1)c1ccc(C(C)C)cc1,-22.4%,–
COc1ccc([N+](=O)[O-])c(OC)c1C(=O)NC(=O)Nc1c(F)c(F)c(F)c(F)c1F,-14.5%,–
Cc1ccc2c(c1)N(CC(=O)NC1CCCc3ccccc31)C(=O)CO2 (configuration not stated),4.19%,–

Structure (SMILES),"activity change, negative = inhibition",Potency
COc1cc(CO)ccc1OCC(=O)Nc1cccc2ccccc12,-34.3%,–
CC(=O)Nc1ccc(S(=O)(=O)Nc2nc3ccccc3nc2Nc2ccc(O)c(C(=O)O)c2)cc1,-17.6%,–
COC(=O)Nc1ccc(S(=O)(=O)NNC(=O)c2c(O)c3ccccc3n(C)c2=O)cc1,-6.74%,–
CCOC(=O)CC1C(=O)NCCN1C(=O)c1c(F)cccc1F (configuration not stated),-22.2%,–
CCCN(C(=O)c1nn(-c2ccc(C)cc2)c(=O)c2c1c1ccccc1n2C)c1ccccc1C,-29.5%,–
COc1ccc(OC)c2c1C(=O)c1ccccc1C2=O,–,35.5 µM (active)
CCc1cc(C(=O)NNC(=S)Nc2cccc(C)c2)cs1,-26.5%,–
COC(=O)[C@H](Cc1ccccc1)NC(=O)C1(OC(C)=O)CC(OC(C)=O)C(OC(C)=O)C(OC(C)=O)C1 (some centres not stated),-7.96%,–
O=C1c2ccccc2C(=O)c2c1ncn2-c1ccccc1,–,15.8 µM (active)
CC1(C)CC(=O)C(C(O)c2ccccc2)C(C)(C)N1 (configuration not stated),-12.9%,–
CCc1cccc(C)c1NC(=O)CSc1nc(C)c(C)o1,-16.9%,–
Cc1cccc(-n2c(-c3ccccc3)c[nH]c2=S)c1C,-29.7%,–
CCn1nc(C)cc1C(=O)N1CCCC(N2CCN(Cc3ccc4c(c3)OCO4)CC2)C1 (configuration not stated),-15.2%,–
Cc1cc(F)ccc1NC(=O)c1ccc(NS(=O)(=O)c2cc(C(C)(C)C)ccc2C)cc1,-11.9%,–
O=C(CNC(=S)N(Cc1ccccc1)Cc1cccnc1)NC1CCCCC1,-9.71%,–
COc1ccccc1C(C)NC(=O)c1cc(S(=O)(=O)N2CCCCC2)ccc1C (configuration not stated),0.53%,–
Cc1[nH]c2ccc(C(=O)OCC(=O)Nc3cccc(S(N)(=O)=O)c3)cc2c1C,-12.7%,–
Cc1cc2cc(CNC(=O)C(C)Oc3ccccc3)ccc2n1C (configuration not stated),-9.92%,–
CC(C)CCNC(=O)c1ccc2c(SCC(=O)O)c3c(nc2c1)CCCC3,-25.2%,–
CCCN(CC(=O)Nc1ccc(F)c(F)c1F)C(=O)C1CC(=O)N(Cc2ccccc2)C1 (configuration not stated),-22.6%,–
O=C(Nc1ccc(-c2nc3ccccc3[nH]2)cc1)c1c(F)c(F)c(F)c(F)c1F,-17.1%,–
Nc1ccc2[nH]ncc2c1,-70.6%,–
CCN(CC(=O)N1CCCCCC1)S(=O)(=O)c1ccc(Cl)cc1,-18.2%,–
CCOC(=O)C1CN(S(=O)(=O)c2cc(OC)ccc2OC)C1,-25.9%,–
CN(C(=O)COC(=O)c1ccc(F)c(S(=O)(=O)N2CCOCC2)c1)C1CCS(=O)(=O)C1 (configuration not stated),-15.2%,–
O=C(COC(=O)/C=C/c1ccc([N+](=O)[O-])cc1)NCc1cccs1,-28.9%,–
